{"source": "PubChem BioAssay (NCATS)", "note": "Results filed as inconclusive are left out. Entries that show only a call come without a potency. Values without a mark were called inactive. Activity calls are given as the source filed them. The call rests on the fitted dose curve."}
{"test": "Cytotoxicity counterscreen for inhibitors of SARS-CoV-2 cell entry (AID 1645845); further: nearly all actives have a fitted effect of over 50% in size", "details": "cell viability (SARS-CoV-2 entry assay cells); series mostly up to 57.1 µM; activity change, negative = cytotoxicity: at the top concentration", "how_it_was_run": "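After a 15 min room-temperature ATPLite 1step step, luminescence reflected ATP remaining in HEK293-ACE2 cells exposed to compound for 1 h plus 48 h at 37 C, with percent activity set by cell and no-cell controls.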", "units": {"activity change, negative = cytotoxicity": "%"}}
{"smiles": "CC(=O)N(CC(O)CN(C(C)=O)c1c(I)c(C(=O)NCC(O)CO)c(I)c(C(=O)NCC(O)CO)c1I)c1c(I)c(C(=O)NCC(O)CO)c(I)c(C(=O)NCC(O)CO)c1I", "note": "(stereo not drawn)", "outcome": "inactive"}
{"smiles": "N=C(N)c1ccc2cc(OC(=O)c3ccc(N=C(N)N)cc3)ccc2c1", "Potency": "inactive"}
{"smiles": "CCCCNc1cc(C(=O)O)cc(S(N)(=O)=O)c1Oc1ccccc1", "Potency": "inactive"}
{"smiles": "CCN(CC)CCNC(C(=O)OCCC(C)C)c1ccccc1", "note": "(stereo not drawn)", "outcome": "inactive"}
{"smiles": "C#C[C@]1(O)CC[C@H]2[C@@H]3[C@H](C)CC4=C(CCC(=O)C4)[C@H]3CC[C@@]21C", "Potency": "inactive"}
{"smiles": "O=C(O)C(=O)Nc1cccc(-c2nn[nH]n2)c1", "Potency": "inactive"}
{"smiles": "Nc1nc2ncc(CNc3ccc(C(=O)N[C@@H](CCC(=O)O)C(=O)O)cc3)nc2c(=O)[nH]1", "outcome": "inactive"}
{"smiles": "CCCc1cc(C(N)=S)ccn1", "Potency": "inactive"}
{"smiles": "O=S(=O)(c1cccc2cnccc12)N1CCCNCC1", "Potency": "inactive"}
{"smiles": "NCCc1cnc[nH]1", "Potency": "inactive"}
{"smiles": "c1ccc([C@H]2CN3CCSC3=N2)cc1", "Potency": "inactive"}
{"smiles": "CC(C)(Oc1ccc(CCNC(=O)c2ccc(Cl)cc2)cc1)C(=O)O", "outcome": "inactive"}
{"smiles": "NS(=O)(=O)c1ccc(N2CCCCS2(=O)=O)cc1", "outcome": "inactive"}
{"smiles": "CCCCC(=O)O[C@]1(C(=O)CO)CC[C@H]2[C@@H]3CCC4=CC(=O)CC[C@]4(C)[C@H]3[C@@H](O)C[C@@]21C", "activity change, negative = cytotoxicity": -3.68}
{"smiles": "CCN1CCCC(OC(=O)C(c2ccccc2)c2ccccc2)C1", "note": "(stereo not drawn)", "activity change, negative = cytotoxicity": -19.7}
{"smiles": "CCN1C(=O)c2ccccc2C1Nc1ccc(OCCN2CCCCC2)cc1", "note": "(stereo not drawn)", "outcome": "inactive"}
{"smiles": "NCCNC(=O)c1ccc(Cl)cn1", "outcome": "inactive"}
{"smiles": "O=S1(=O)OC(c2ccc(O)cc2)(c2ccc(O)cc2)c2ccccc21", "activity change, negative = cytotoxicity": 2.39}
